For assay [1], the system named is TRPC4 beta (transient receptor potential cation channel C4), mouse. Kind of assay: TRPC4 cation channel opening, retest – cell-based, Fluo4 calcium, HEK293 TRPC4beta/mu-opioid, duplicates, 10 µM, confirmation (AID 2426;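 active = fluorescence ratio normalized to control raised more than 50% in primary screen plus both repeat runs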;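 for activation: percent rise of integrated ratio over buffer wells lacking compound which define 0%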). The conditions noted are these: Fluo4 calcium fluorescence, at 10 µM; hits give high values.
The test system of assay [2] is transient receptor potential cation channel C4 beta (TRPC4), mouse. Kind of assay: TRPC4 cation channel opening, second retest – cell-based, second round, Fluo4, HEK293 TRPC4beta/mu-opioid, 1 µM, confirmation (AID 2461;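 active = primary screen active and over 50% activation in each of two duplicate runs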;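 for activation: 0% = wells without test compound as baseline of integrated fluorescence ratio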). The conditions noted are these: Fluo4 calcium fluorescence, at 1 µM; hits give high values.
For assay [3], the system named is TRPC4 (transient receptor potential cation channel C4 beta), mouse. The assay can be described thus: potentiation of DAMGO EC20 TRPC4 response – cell-based, second round, Fluo-4, HEK293 TRPC4beta/mu-opioid, 1 µM, confirmation (AID 2554;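 active = primary screen hit whose fluorescence ratio, in both repeats, exceeds the weak agonist control mean by 3 SD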). The conditions noted are these: DAMGO EC20, Fluo-4 calcium flux, at 1 µM; hits give high values.
Assay [4] has as its system TRPC4 beta (transient receptor potential cation channel C4), mouse. The assay can be described thus: potentiation of DAMGO EC20 TRPC4 response – cell-based, Fluo-4, HEK293 TRPC4beta/mu-opioid, confirmation (AID 2555;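 active = primary screen hit whose calcium fluorescence ratio, in both repeats, exceeds the weak agonist control mean by 3 SD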). The conditions noted are these: DAMGO EC20, Fluo-4 calcium flux, at 10 µM; hits give high values.
For assay [5], the target named is Short transient receptor potential channel 4 (Mus musculus) (UniProt Q9QUQ5). The assay can be described thus: blockers of DAMGO-evoked TRPC4 calcium flux – cell-based, Fluo4, HEK293 TRPC4beta/mu-opioid, confirmation (AID 2636;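 active = calcium signal cut by more than 3 SD below the full-agonist control yet still positive, in both repeats and the earlier primary screen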). The note with it: at 10 µM; hits give high values.
The target is the same in assay [6]. Kind of assay: blockers of DAMGO-evoked TRPC4 calcium flux – cell-based, second round, Fluo4, HEK293 TRPC4beta/mu-opioid, 1 µM, confirmation (AID 2637;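 active = calcium signal ratio cut to more than 3 SD under the fully stimulated control mean yet still positive, in both repeats and the primary screen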). The note with it: at 1 µM; hits give high values.
For assay [7] the target is unchanged. The assay can be described thus: potentiation of DAMGO-evoked TRPC4 calcium signal – cell-based, HEK293 TRPC4/mu-opioid, Fluo-4 calcium, EC20 DAMGO, dose response (AID 434941;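 active = earlier screen potentiator hit that boosts the TRPC4 ion channel at some dose, with a dose response; inactive = no potentiation, no dose response, or not a prior hit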;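 note: calcium entry triggered by an EC20 dose of DAMGO at the co-expressed mu-opioid receptor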).
Assay [8] shares this target. Kind of assay: block of DAMGO-driven TRPC4 calcium entry – cell-based, HEK293 TRPC4/mu-opioid, Fluo-4 calcium, dose response (AID 434942;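 active = primary screen inhibitor hit that blocks the TRPC4 channel at some tested dose, yielding a dose curve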).
Assay [9] addresses Short transient receptor potential channel 6 (Mus musculus) (UniProt Q61143). Kind of assay: TRPC6 blockade by TRPC4 inhibitor hits – cell-based, HEK293, membrane potential dye, duplicate, selectivity assay for TRPC4 inhibitor project, confirmation (AID 434948;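 active = active in primary screen and both duplicates, each dropping signal beyond three positive-control SD with fluorescence still positive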). The conditions noted are these: HEK293 TRPC6, membrane potential dye fluorescence, at 10 µM, stimulated with maximal-effect acetylcholine; hits give high values.

Assay [10] shares this target. The assay can be described thus: TRPC6 opening by TRPC4 activator hits – cell-based, HEK293, membrane potential dye, duplicate, selectivity assay for TRPC4 activator project, confirmation (AID 434950;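 active = membrane potential signal rise above negative control mean plus 3 SD in both duplicates, also active in the earlier TRPC4 screen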;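 for activation: 0% = buffer only wells and 100% = acetylcholine maximal-effect wells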). The note with it: HEK293 TRPC6, membrane potential fluorescence, at 10 µM; activation: hits give high values; outcome: activation.
Assay [11] shares this target. Kind of assay: positive modulators of mouse TRPC6 channel – HEK293 cells, membrane potential dye, duplicate, selectivity assay for TRPC4 potentiator project, confirmation (AID 434952;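 active = compound raising the membrane signal above positive-control mean plus 3 SD in both repeats, and a primary screen hit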). The note with it: HEK293 TRPC6, membrane potential dye fluorescence, at 10 µM, maximal acetylcholine added after compound; hits give high values.
Assay [12] addresses Short transient receptor potential channel 4 (Mus musculus) (UniProt Q9QUQ5). The assay can be described thus: calcium flux activators in TRPC4/5HT1a cells, counter-screen for TRPC4 activator project, cell-based, second counter screen, HEK293 TRPC4/5HT1a, Fluo-4 (AID 434977).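 For activation: plate controls were assay buffer for no effect and maximal serotonin response for full effect.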 The note with it: Fluo-4 calcium flux, at 10 µM; hits give high values.
Assay [13] is described as follows: serotonin-gated TRPC4 signal block – cell-based, second counter screen, HEK293 TRPC4/5HT1a, Fluo-4, counter-screen for TRPC4 inhibitor project, confirmation (AID 434978;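 active = primary screen active whose calcium signal fell more than 3 SD beyond the full-serotonin control mean in both duplicate plates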;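 note: serotonin given first at submaximal then at maximal dose after compound preincubation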). The note with it: Fluo-4 calcium flux, at 10 µM, serotonin added to trigger calcium flux; hits give high values.
The subject of assay [14] is TRPC4 (mouse), co-expressed with 5HT1a in HEK293. The assay can be described thus: enhancement of serotonin-evoked TRPC4 response – cell-based, second counter screen, HEK293 TRPC4/5HT1a, Fluo-4, counter-screen for TRPC4 potentiator project, confirmation (AID 434979;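 active = signal rise over 3 SD above mean of control wells given weak agonist, in both repeats and first screen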). The note with it: Fluo-4 calcium flux, at 10 µM, serotonin added at its EC20 dose; hits give high values.

Assay [15] can be described thus: nonspecific calcium rise without TRPC4 – cell-based, HEK293 mu-opioid receptor line, counter-screen for TRPC4 activator project, confirmation (AID 449723;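 active = hit in primary screen, with calcium signal over 5 SD above buffer well mean in both duplicates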;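 note: counter screen cells carry the mu-opioid receptor alone and lack TRPC4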). The note with it: HEK293 mu-opioid cells, Fluo-4 calcium fluorescence, at 10 µM; hits give high values.
A short description of assay [16]: nonspecific potentiation of DAMGO calcium response – cell-based, HEK293 mu-opioid receptor line, counter-screen for TRPC4 allosteric potentiator project, confirmation (AID 449724;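 active = calcium signal rise more than 3 SD above the low-dose agonist control mean, in both duplicate plates and the primary screen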;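 note: HEK293 cells carrying mu-opioid receptor only with no TRPC4 channel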). The note with it: HEK293 mu-opioid receptor cells, Fluo-4 calcium flux, at 10 µM, compound added before EC20 DAMGO stimulus; hits give high values.

15 compounds from PubChem BioAssay can be followed below.

For part of these data: Potency and affinity values are given separately. Activity calls are given as the source filed them.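 Rule for the calls, unless noted: active = calcium signal rise above buffer-control mean plus 5 SD in both duplicates, and also a hit in the primary screen; inactive = the rest.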

Sequence of Short transient receptor potential channel 6 (Mus musculus) (Q61143 whole entry, looked up): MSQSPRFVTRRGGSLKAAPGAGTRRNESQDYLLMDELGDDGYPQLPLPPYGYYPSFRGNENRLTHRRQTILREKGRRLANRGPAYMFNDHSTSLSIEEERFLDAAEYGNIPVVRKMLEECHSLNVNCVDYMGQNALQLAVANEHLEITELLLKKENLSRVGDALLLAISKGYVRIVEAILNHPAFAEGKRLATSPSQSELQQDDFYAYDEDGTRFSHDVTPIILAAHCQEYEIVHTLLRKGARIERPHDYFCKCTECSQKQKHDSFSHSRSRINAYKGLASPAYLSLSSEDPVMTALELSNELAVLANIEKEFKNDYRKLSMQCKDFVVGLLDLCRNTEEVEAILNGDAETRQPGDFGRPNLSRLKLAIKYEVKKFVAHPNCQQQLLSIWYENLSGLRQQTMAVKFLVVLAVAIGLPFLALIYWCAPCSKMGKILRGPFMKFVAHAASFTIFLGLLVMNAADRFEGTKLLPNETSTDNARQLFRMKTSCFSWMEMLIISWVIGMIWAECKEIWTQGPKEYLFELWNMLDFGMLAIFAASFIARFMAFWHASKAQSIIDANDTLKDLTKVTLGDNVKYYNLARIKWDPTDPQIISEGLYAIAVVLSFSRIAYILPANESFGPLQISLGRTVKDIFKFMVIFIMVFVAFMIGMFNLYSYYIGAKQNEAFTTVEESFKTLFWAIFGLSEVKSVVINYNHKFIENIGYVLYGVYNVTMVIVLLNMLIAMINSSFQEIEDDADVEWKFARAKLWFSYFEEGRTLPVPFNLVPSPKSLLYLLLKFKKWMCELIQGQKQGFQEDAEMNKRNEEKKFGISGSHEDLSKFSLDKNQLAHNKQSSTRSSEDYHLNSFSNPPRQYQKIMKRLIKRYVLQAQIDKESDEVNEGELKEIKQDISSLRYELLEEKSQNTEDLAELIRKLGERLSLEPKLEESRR
Sequence of Short transient receptor potential channel 4 (Mus musculus) (Q9QUQ5 whole entry, looked up): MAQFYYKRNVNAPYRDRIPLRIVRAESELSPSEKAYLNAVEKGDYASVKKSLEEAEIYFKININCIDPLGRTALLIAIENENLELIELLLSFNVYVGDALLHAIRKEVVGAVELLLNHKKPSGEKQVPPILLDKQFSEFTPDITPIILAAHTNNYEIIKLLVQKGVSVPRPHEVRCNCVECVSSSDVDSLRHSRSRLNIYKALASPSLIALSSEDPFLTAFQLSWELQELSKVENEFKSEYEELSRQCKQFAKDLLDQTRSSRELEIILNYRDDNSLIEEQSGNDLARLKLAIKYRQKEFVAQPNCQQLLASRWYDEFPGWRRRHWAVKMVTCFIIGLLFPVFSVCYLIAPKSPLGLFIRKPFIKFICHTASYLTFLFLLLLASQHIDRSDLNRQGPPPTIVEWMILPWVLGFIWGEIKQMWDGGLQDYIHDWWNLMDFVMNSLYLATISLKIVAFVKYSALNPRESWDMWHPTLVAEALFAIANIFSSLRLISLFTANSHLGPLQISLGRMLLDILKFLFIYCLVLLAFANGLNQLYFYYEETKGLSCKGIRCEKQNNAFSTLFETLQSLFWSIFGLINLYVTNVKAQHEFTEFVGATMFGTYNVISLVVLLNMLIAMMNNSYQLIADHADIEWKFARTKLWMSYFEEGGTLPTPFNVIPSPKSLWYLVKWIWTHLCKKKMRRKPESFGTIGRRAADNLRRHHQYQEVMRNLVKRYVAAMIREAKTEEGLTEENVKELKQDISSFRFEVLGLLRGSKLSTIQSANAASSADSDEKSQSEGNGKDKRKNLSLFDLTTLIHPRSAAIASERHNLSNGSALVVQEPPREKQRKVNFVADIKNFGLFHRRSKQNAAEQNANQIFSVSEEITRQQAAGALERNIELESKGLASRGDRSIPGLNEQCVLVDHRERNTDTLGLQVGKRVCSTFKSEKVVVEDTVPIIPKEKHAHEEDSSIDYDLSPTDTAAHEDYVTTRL

As to `CCOC(=O)C1(Cc2cccc(F)c2)CCN(Cc2cnn(CC)c2)CC1`, the figures for the activation in assay [1], in assay [2] and in assay [10] were 118% (active), 92% (active) and 51.5% (active), respectively. For the same compound, the result in [3], in [4], in [5], in assay [6], in [7] and in assay [8] was inactive. Besides, the result in assay [9], in assay [11], in [12], in assay [13], in assay [14] and in assay [15] was inactive. For the same compound, the result in assay [16] was inactive.

Regarding `Cc1ccc(S(=O)(=O)/N=C2/NC(=O)/C(=C\c3cc(Br)cc(Br)c3O)S2)cc1`, the outcome in assay [1], in assay [2], in assay [3], in [5], in assay [6] and in [7] was inactive. The outcome in assay [8], in assay [9], in [11] and in assay [13] was inactive. The figures for the potentiation in assay [4] and in assay [14] were 35% (active) and 9.14% (active), respectively. Also, the activation in assay [10] is 447% (active); in assay [12], 45.6% (active); in assay [15], 60.8% (active); in assay [16] it was 600% (active).

Take `COc1ccc2c(Cl)c(-c3nnc(SCC(=O)c4ccccc4)n3C)sc2c1`: the outcome in assay [1], in assay [2], in assay [3], in assay [4], in assay [5] and in [6] was inactive. Further, the outcome in assay [7], in assay [8], in assay [9], in [11], in assay [12] and in [13] was inactive. Besides, the result in assay [14], in assay [15] and in assay [16] was inactive. Besides, in assay [10], the activation is 35.5% (active).

On to `Cc1c(Cl)cccc1NC(=S)NCC(c1cccnc1)N(C)C` (stereo not given), for which the result in assay [1], in assay [3], in assay [4], in assay [5], in assay [6] and in assay [7] was inactive. For the same compound, the result in [8], in [9], in assay [11], in assay [12], in assay [13] and in assay [14] was inactive. Also, the result in [15] and in assay [16] was inactive. The activation in assay [2] is 103% (active); in assay [10], 47.5% (active).

Regarding `CNC[C@H](Cc1ccccc1)NC[C@@H](Cc1cccc2ccccc12)NCCc1ccc(C)cc1`, the activation was 228% (active) in assay [1], 68.3% (active) in [12] and 37.9% (active) in [15]. Besides, the result in assay [2], in assay [3], in [4], in assay [5], in assay [6] and in [7] was inactive. In addition, the result in assay [8], in assay [9], in [10], in assay [11], in [13] and in [14] was inactive. Moreover, in assay [16], the result was inactive.

On to `Cc1oc(-c2ccccc2Cl)nc1CS(=O)CC(=O)NCCCN1CC(C)CC(C)C1` (stereo not given), for which the activation in assay [1] was 78% (active); in assay [2], 58% (active); in assay [10] it was 31% (active); in assay [12], 20.1% (active). Also, the outcome in [3], in assay [4], in [5], in assay [6], in assay [7] and in assay [8] was inactive. Moreover, the outcome in assay [9], in [11], in assay [13], in assay [14], in assay [15] and in assay [16] was inactive.

For `CC1CC(C)CN(CCCNC(=O)c2csc3c2CCCCC3)C1` (stereo not given), the results for the activation in assay [1], in assay [10] and in assay [12] were 128% (active), 87.5% (active) and 7.01% (active), respectively. The outcome in assay [2], in [3], in [4], in assay [5], in assay [6] and in assay [7] was inactive. The outcome in assay [8], in assay [9], in [11], in assay [13], in assay [14] and in assay [15] was inactive. Moreover, the outcome in assay [16] was inactive.

Turning to `COc1ccc(-n2nc(C(=O)NCC(=O)NCCCN3CC(C)CC(C)C3)c3ccccc3c2=O)cc1Cl` (stereo not given), the outcome in [1], in assay [2], in assay [3], in assay [4], in [5] and in assay [6] was inactive. Also, the outcome in assay [7], in assay [8], in [9], in [10], in assay [11] and in [13] was inactive. The result in [14], in [15] and in assay [16] was inactive. In addition, in assay [12], the activation is 12.2% (active).

Regarding `COc1ccc(C(CNC(=O)CSc2ccccc2C)N(C)C)cc1` (stereo not given), the activation in assay [1] is 74% (active); in assay [2] it was 73% (active); in assay [10], 55% (active). For the same compound, the result in [3], in assay [4], in [5], in assay [6], in [7] and in [8] was inactive. The call in [9], in assay [11], in [12], in assay [13], in assay [14] and in assay [15] was inactive. Further, the outcome in [16] was inactive.

Turning to `CCOC(=O)C1(Cc2ccccc2)CCN(Cc2cccn2-c2cccnc2)CC1`, the activation is 55% (active) in assay [1] and 89% (active) in assay [10]. Also, the outcome in assay [2], in assay [3], in [4], in [5], in assay [6] and in assay [7] was inactive. For the same compound, the outcome in assay [8], in [9], in assay [11], in assay [12], in assay [13] and in [14] was inactive. Also, the result in [15] and in assay [16] was inactive.

On to `COC(=O)C1CCN(Cc2cn(-c3ccccc3)nc2-c2ccc3c(c2)OCO3)CC1`, for which the result in assay [1], in assay [2], in assay [3], in assay [4], in [5] and in assay [6] was inactive. Also, the result in assay [7], in [8], in assay [9], in assay [11], in assay [12] and in [13] was inactive. Also, the outcome in assay [14], in assay [15] and in assay [16] was inactive. Further, the activation in assay [10] is 45% (active).

As to `O=C(CC1C(=O)NCCN1Cc1ccc(-c2ccccc2)cc1)NCCc1ccccn1` (stereo not given), the values for the activation in assay [1] and in [12] were 142% (active) and 34% (active), respectively. Also, the outcome in assay [2], in assay [3], in assay [4], in assay [5], in [6] and in assay [7] was inactive. For the same compound, the result in assay [8], in assay [9], in assay [10], in assay [11], in [13] and in assay [14] was inactive. Moreover, the result in [15] and in assay [16] was inactive.

`O=c1c(Cc2ccc(F)cc2)c(O)ccn1CCc1cnc[nH]1`: the activation is 112% (active) in assay [1] and 29% (active) in [12]. Also, the outcome in assay [2], in [3], in [4], in [5], in assay [6] and in assay [7] was inactive. Also, the outcome in assay [8], in [9], in [10], in [11], in [13] and in assay [14] was inactive. Also, the result in [15] and in [16] was inactive.

Take `Cc1ccc2nc(N(CCCN(C)C)C(=O)c3ccc(S(=O)(=O)N4CCc5ccccc5C4)cc3)sc2c1`: the activation is 242% (active) in [1], 75% (active) in assay [2] and 7.33% (active) in assay [12]. Further, the result in assay [3], in assay [4], in assay [5], in assay [6], in assay [7] and in [8] was inactive. In addition, the compound was called inactive in assay [9], in assay [10], in assay [11], in [13], in [14] and in [15]. In addition, the result in assay [16] was inactive.

For `CCCN(CCC)CCCNC(=O)CNC(=O)c1nn(-c2ccc(OC)cc2)c(=O)c2ccccc12`, the activation was 65% (active) in assay [1] and 24.9% (active) in assay [12]. The result in assay [2], in [3], in assay [4], in assay [5], in assay [6] and in assay [7] was inactive. Moreover, the result in assay [8], in assay [9], in assay [10], in assay [11], in [13] and in assay [14] was inactive. The result in assay [15] and in assay [16] was inactive.
